From PubChem BioAssay
Sampled rows, rich in hits. Any-hit rate of the full collection: about 7.7%.
HCMV antiviral – qHTS Assay for inhibitors of the human cytomegalovirus (HCMV); HFF cells, HCMV-luciferase reporter, 72 h; stronger effect = lower value; activity change, negative = inhibition, % at 57.5 µM; 410,000 tested, 4.5% active; in the data active means activity change below about -60%; inconclusive means no clear call, values can overlap the other calls; inactive means above about -39%
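Steps: HFFs plated, 16 h 37C; compounds added; HCMV-luciferase added to MOI 1 PFU/cell; 72 h 37C; OneGlo reagent, 5 min room temperature; luminescence read, normalized to controls.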
RE007 growth inh – qHTS Assay for Inhibitors of the HIV-1 protein Vpr; S. pombe RE007 Vpr strain, BacTiter-Glo ATP luminescence, 24 h; Potency, µM (highest dose often 92.2 µM), most hits filed as inhibitors; 360,000 tested, 0.21% active; active means well fitted falling curve with a large enough effect; inconclusive means small, poorly fitted or top-dose-only effect; inactive means no such curve, though single readings can be large or run the other way; further: nearly all actives have a fitted effect of over 50% in size
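Fission yeast RE007 carrying one integrated HIV-1 vpr copy, seeded at OD 0.01 in PMG+AL medium with 23 nL pinned compound. Grown 24 h at 30 degrees; viability read by BacTiter-Glo luminescence after 5 min.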
Sm TGR inh – qHTS Assay for the Inhibitors of Schistosoma Mansoni Peroxiredoxins. Potency, µM (doses to about 114 µM), hits mostly inhibitors. 360,000 tested, 3% active. purified TGR, DTNB reduction, TNB absorbance 405 nm; further: nearly all actives have a fitted effect of over 60% in size
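TGR 20 nM + NADPH 100 uM (dispensed conc.), cpd preinc 15 min RT; start with NADPH (500 uM addition) then DTNB (15 mM addition). Kinetic TNB absorbance, 405 nm filter. Four-parameter Hill fit across titration.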
FBPA Giardia inh – qHTS Assay for Inhibitors of Fructose-1,6-bisphosphate Aldolase from Giardia Lamblia; Potency, µM (doses to about 59.6 µM), usual class: inhibitors; AID 2451, 2010; 290,000 tested, 0.71% active; purified Giardia FBPA; A8B2U2; further: nearly all actives have a fitted effect of over 55% in size
Target sequence (A8B2U2 whole entry, looked up): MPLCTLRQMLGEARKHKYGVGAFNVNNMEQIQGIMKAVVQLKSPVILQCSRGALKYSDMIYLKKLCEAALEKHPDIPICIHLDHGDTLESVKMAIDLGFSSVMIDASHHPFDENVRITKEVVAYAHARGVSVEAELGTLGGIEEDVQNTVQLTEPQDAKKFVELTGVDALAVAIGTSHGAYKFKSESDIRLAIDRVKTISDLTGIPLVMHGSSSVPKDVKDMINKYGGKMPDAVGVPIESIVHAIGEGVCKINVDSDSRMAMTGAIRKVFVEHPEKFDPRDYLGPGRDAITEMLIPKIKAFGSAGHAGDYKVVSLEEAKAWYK
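40 nM FBPA preincubated 10 min at RT with compound (up to 57.5 uM final), then substrate plus GAPDH/TPI/NAD/arsenate coupling and diaphorase/resazurin added. Fluorescence read after 20 min at RT, 525/598 nm.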
FMDV antiviral – High Throughput Screening for Foot and Mouth Disease Virus Antivirals. FMDV antiviral cell-based qHTS. Potency, µM (top dose mostly 57.9 µM), hits mostly inhibitors. 410,000 tested, 1.2% active. AID 1159524, 2015; calls by dose curve; tested in HEK293T cells; further: read-out not given here; nearly all actives have a fitted effect of over 45% in size
TbPYK inhibitor – qHTS of Trypanosoma Brucei Inhibitors; TbPYK enzyme, Kinase-Glo Plus ATP luminescence, 45 min; Potency, µM (highest dose often 76.8 µM), actives largely listed as inhibitors; 410,000 tested, 0.12% active; AID 624173, 2012; further: nearly all actives have a fitted effect of over 50% in size
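Luminescent Kinase-Glo Plus end-point after 45 min room-temperature reaction of T. brucei pyruvate kinase started with 130 uM ADP (final). Buffer TEA 50 mM pH 7.2 with KCl, MgCl2, BSA, Tween-20; titration-based qHTS with fitted concentration-effect curves.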
Numbers stand for hits; [ ] = another dose, or the depositor's remark. Unless noted, the call rests on the fitted dose curve; in most records, active means well fitted curve in the direction sought with a large enough effect; inconclusive means small, poorly fitted or top-dose-only effect, or another doubt; inactive means no such curve, though single readings can be large; an effect the other way counts as inactive or inconclusive.

`CNc1ccc(Br)cc(C(=O)/C=C/c2cccc(OC)c2OC)c1=O` gave HCMV antiviral -92, RE007 growth inh inactive[3.69 µM], Sm TGR inh 7.1µM, FBPA Giardia inh inconclusive and FMDV antiviral inactive.
For Cc1cc(C)nc(/N=C(\N)Nc2ccc(C(C)C)cc2)n1 the results were HCMV antiviral -63.0, RE007 growth inh inactive, Sm TGR inh inactive, FBPA Giardia inh inactive, FMDV antiviral 14.1µM and TbPYK inhibitor inactive.
`CN(c1ccccc1)S(=O)(=O)c1cccc(NC(=O)CCNC(=O)c2ccc([N+](=O)[O-])cc2)c1` gave HCMV antiviral inactive, RE007 growth inh inactive, FMDV antiviral 40µM and TbPYK inhibitor inactive.
For Cc1cc(C)nc(N2C(=O)CC(Cc3ccc(Cl)cc3)C2=O)n1 (configuration not stated) the results were HCMV antiviral -101, RE007 growth inh inactive, Sm TGR inh inactive, FBPA Giardia inh inactive, FMDV antiviral inactive and TbPYK inhibitor inactive.
CCC(C(=O)NCCc1ccccc1)n1nc(C)c2sc3ccccc3c2c1=O (configuration not stated) was read as HCMV antiviral inactive, Sm TGR inh inactive, FMDV antiviral inactive and TbPYK inhibitor inactive.
Screening Cc1nc2ccccc2cc1OCc1ccc(Cl)cc1 returned HCMV antiviral -75, RE007 growth inh inactive, Sm TGR inh inactive, FBPA Giardia inh inactive, FMDV antiviral inconclusive and TbPYK inhibitor inactive.
Cc1c2ccccc2nc2c(F)c(N(C)C)c(F)c(F)c12 was read as HCMV antiviral inactive, RE007 growth inh inactive, Sm TGR inh inactive, FBPA Giardia inh inactive, FMDV antiviral inactive and TbPYK inhibitor inactive.
`Cc1ccc(NC(=O)Cn2c(=O)n(CCC(C)C)c(=O)c3cccnc32)cc1C` gave HCMV antiviral inactive, Sm TGR inh inactive, FMDV antiviral inactive and TbPYK inhibitor inactive.
For COC(=O)C(c1ccccc1)(c1cn(C)c2cc(Br)ccc12)C(Nc1ccccc1)c1ccccc1 (configuration not stated) the results were HCMV antiviral inactive.
CC(C(=O)N1CCCC1)N(C)CC(=O)Nc1cccc(F)c1 (configuration not stated) was read as HCMV antiviral inconclusive, RE007 growth inh inactive, Sm TGR inh 8.9µM, FMDV antiviral inactive and TbPYK inhibitor inactive.
`NS(=O)(=O)c1ccc(CCNC(=O)Nc2ccc(Cl)c(Cl)c2)cc1` gave HCMV antiviral inconclusive, RE007 growth inh inactive, Sm TGR inh inactive, FBPA Giardia inh inactive, FMDV antiviral 25.1µM and TbPYK inhibitor inactive.
Cn1c(=O)c2c(ncn2CC(=O)N/N=C/C(Br)=C/c2ccccc2)n(C)c1=O was read as HCMV antiviral inconclusive, RE007 growth inh inactive, Sm TGR inh inactive, FBPA Giardia inh inactive, FMDV antiviral inconclusive and TbPYK inhibitor inactive.
O=C1CCC[C@H]2[C@@H](Cc3ccccc3)[C@@H](NS(=O)(=O)c3ccccc3)CC[C@]23CCCN13 was read as HCMV antiviral inactive.
Screening CCNc1ncc2nc(-c3ccc(Cl)cc3)c(=O)n(C3CC3)c2n1 returned FBPA Giardia inh inactive, FMDV antiviral inactive and TbPYK inhibitor inactive.
`COc1ccc2nc(N=Nc3ccc(N(C)C)cc3)sc2c1` gave HCMV antiviral inactive, RE007 growth inh inactive, Sm TGR inh inactive, FBPA Giardia inh inactive, FMDV antiviral 13µM and TbPYK inhibitor inactive.
COc1cc(C(=O)NC2CCN(C)CC2)ccc1Nc1ncc2c(n1)N(C1CCCC1)CCC(=O)N2C(C)C was read as RE007 growth inh inactive, FMDV antiviral inactive and TbPYK inhibitor inactive.
For CCOc1ccc(NS(=O)(=O)c2cccc(C(=O)N3CCN(C/C=C/c4ccccc4)CC3)c2)cc1 the results were HCMV antiviral inconclusive, RE007 growth inh inactive, FMDV antiviral 28µM and TbPYK inhibitor inactive.
`CCn1c(=O)c([N+](=O)[O-])c(N2CCSCC2)c2ccccc21` gave HCMV antiviral inconclusive, RE007 growth inh inactive, Sm TGR inh inactive, FBPA Giardia inh inactive, FMDV antiviral 18µM and TbPYK inhibitor inactive.
Screening COP(=O)(OC)c1ccc(NCc2cc(O)ccc2O)cc1 returned HCMV antiviral inconclusive, RE007 growth inh inactive, FMDV antiviral inactive and TbPYK inhibitor inactive.
`CCCCCCSc1cc(-c2nc3ccc(Cl)cn3c2NCCCC)ccc1OC` gave HCMV antiviral inconclusive, RE007 growth inh inactive, Sm TGR inh inactive, FMDV antiviral inactive and TbPYK inhibitor inactive.
For CCN(Cc1ccc2c(c1)OCCO2)C(=O)CSc1nc(C)nc2sc(C)c(C)c12 the results were HCMV antiviral inactive, RE007 growth inh inactive, Sm TGR inh inactive, FMDV antiviral 32µM and TbPYK inhibitor inactive.
`O=C1C=C2C=C[C@H]3C[C@@]2(O1)[C@H]1CCCCN31` gave FBPA Giardia inh inactive.
For CCN=C1NN=C(c2cc(C)n(CCc3ccccc3)c2C)CS1 the results were HCMV antiviral inactive, RE007 growth inh inactive, Sm TGR inh inconclusive, FBPA Giardia inh inactive, FMDV antiviral inactive and TbPYK inhibitor inactive.
Screening COCC(=O)Nc1cc(C(=O)N[C@H]2CCCCNC2=O)c2c(c1)nc(-c1ccncc1)n2C returned FMDV antiviral inactive.
For Cc1cccc(N2CCN(C(=O)c3ccc4c(c3)NC(=O)C(CSCc3cccc(F)c3)N4)CC2C)c1 (configuration not stated) the results were HCMV antiviral -82.8, RE007 growth inh inactive, Sm TGR inh inactive, FMDV antiviral inactive and TbPYK inhibitor inactive.
`CCN1CCN(c2c(/C=C3\SC(=S)N(Cc4ccco4)C3=O)c(C)c(C#N)c(=O)n2C)CC1` gave HCMV antiviral -73, RE007 growth inh inactive, Sm TGR inh inactive, FBPA Giardia inh inconclusive, FMDV antiviral inactive and TbPYK inhibitor inactive.
`CC(C(O)c1cc(=O)c(OCc2ccccc2)co1)[N+](=O)[O-]` (configuration not stated) gave HCMV antiviral inactive, RE007 growth inh inactive, FMDV antiviral inactive and TbPYK inhibitor inactive.
`Cc1ccc(-n2c(N)c(C(=O)N3CCN(C)CC3)sc2=S)cc1` gave HCMV antiviral inactive, RE007 growth inh inactive, Sm TGR inh inactive, FBPA Giardia inh 9.98µM, FMDV antiviral inactive and TbPYK inhibitor inconclusive.
Screening O=C(Nc1c(C(=O)c2ccccc2)oc2ccccc12)c1cc(=O)c2ccccc2o1 returned HCMV antiviral inactive, Sm TGR inh inactive, FMDV antiviral inactive and TbPYK inhibitor inactive.
`COc1cccc(CNC(=O)c2ccc(CS(=O)Cc3ccc(Cl)cc3)o2)c1` (configuration not stated) gave HCMV antiviral inactive, Sm TGR inh inactive, FMDV antiviral inactive and TbPYK inhibitor inactive.
